Results from PubChem BioAssay AID977607 (Broad Institute, 2014).
Screen size: about 1,500 compounds; about 460 (31%) were called active. Not shown: some 1% with an inconclusive outcome.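 How the source made its calls: active means curve reaches 40% activation over neutral controls at an AC40 no higher than the top valid tested concentration; inconclusive means no clear call, values can overlap the other calls; inactive means signal moving opposite to the expected increase, and the rest.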 Only a sample is shown. Measured potencies and affinities stand elsewhere.

experiment: activators of glucose-dependent insulin secretion, dose response, cell-based, INS-1E, Gaussia luciferase, luminescence, cherry-pick, set 2 (AID 977607); settings: INS-1E GLuc insulin secretion reporter, 2-3 h, active compounds read high; at 35 µM, 100% = signal doubled over neutral wells unless noted;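 further: 0% = median of the plate neutral control wells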

Max activation, inactive:
CCc1nc2ccc(C(=O)N(C)CCCN(C)C)cn2c1N(C=O)CCC(C)C -21.2% [at 1.2 µM, 100% = signal doubled over neutral wells]
O=C(O)CNS(=O)(=O)c1ccc2c(c1)Cc1cc(S(=O)(=O)NCC(=O)O)ccc1-2 -16.4% [at 0.0016 µM, 100% = signal doubled over neutral wells]
Cc1cc(-c2ccc(Br)cc2)n2nc(C)cc2n1 -25.9% [at 0.005 µM, 100% = signal doubled over neutral wells]
c1ccc(-c2nc(NCC3CC3)nc3ccsc23)cc1 -19.8%
COc1cc2[nH]c(-c3ccc(C)cc3)cc(=O)c2cc1OC -18.5% [at 3.8 µM, 100% = signal doubled over neutral wells]
CC(=O)NN1C(=O)c2ccccc2NC1c1ccccc1O (configuration not stated) -23.9% [at 0.42 µM, 100% = signal doubled over neutral wells]
O=C(Cn1nnc(-c2ccccc2)n1)N=Nc1c(O)[nH]c2ccccc12 32.5%
COc1ccc2nc3ccccc3nc2c1NC(=O)c1ccc(Cl)cc1 -10.8% [at 0.046 µM, 100% = signal doubled over neutral wells]
COc1cc(Cl)c(C)cc1NC(=O)c1ccccc1NC(=O)CN1CCN(C(C)=O)CC1 -25.4% [at 3.8 µM, 100% = signal doubled over neutral wells]
COc1cc2c(cc1OC)C(Nc1ccccc1)=NC(C)(C)C2 -20.4% [at 0.005 µM, 100% = signal doubled over neutral wells]
Cc1cc(Oc2cccnc2)ccc1NC(=O)Cc1cn(C)c2ccccc12 -32.7%
O=C(Nc1ccccc1C(=O)N/N=C/c1ccccc1)c1ccco1 -16.8% [at 0.0016 µM, 100% = signal doubled over neutral wells]
Cc1cc(C(=O)NC(C)CCC(C)C)c2ccccc2n1 (configuration not stated) 29.7% [at 1.2 µM, 100% = signal doubled over neutral wells]
CCNC(=O)C1(C)CCCN1Cc1cccc(C(F)(F)F)c1 (configuration not stated) -24%
CCCCNC(=O)C1(C)CCN1C(=O)Cc1cccc2ccccc12 (configuration not stated) 11.1% [at 0.015 µM, 100% = signal doubled over neutral wells]
CCOc1ccc(C(=O)NCC(=O)Nc2cc(C)ccn2)cc1OCC -21.2% [at 11 µM, 100% = signal doubled over neutral wells]
Cn1c(=O)n(Cc2ccccc2Br)c2ccccc21 20.4% [at 0.0016 µM, 100% = signal doubled over neutral wells]
O=c1[nH]nc(-c2ccc(F)cc2)cc1Cc1cccs1 13.5% [at 3.8 µM, 100% = signal doubled over neutral wells]
Clc1ccc(-c2cc(CN3CCOCC3)no2)cc1 -22.2% [at 11 µM, 100% = signal doubled over neutral wells]
CCNc1nc(NCC)nc(N(C)/N=C/c2ccco2)n1 24.3% [at 11 µM, 100% = signal doubled over neutral wells]
COc1cc(C(C(=O)NC2CCCC2)N(Cc2ccco2)C(=O)c2snc(C(N)=O)c2N)cc(OC)c1OC (configuration not stated) 22.3% [at 0.015 µM, 100% = signal doubled over neutral wells]
COc1ccc(C2C3CCCCC3(O)CCN2C(=O)c2cccs2)cc1 (configuration not stated) -22.1% [at 0.046 µM, 100% = signal doubled over neutral wells]
CC1CCC(NCCNC(=O)c2ccco2)CC1 (configuration not stated) -20.4%
Cc1cc(Br)c2c(c1)C1(OCCO1)C(=O)N2 -12%
CC(=O)c1cccc(NC2c3ncccc3C(=O)N2Cc2ccco2)c1 (configuration not stated) 50.6% [at 11 µM, 100% = signal doubled over neutral wells]
O=C1c2cccnc2C(Nc2ccc(F)c(Cl)c2)N1Cc1cccs1 (configuration not stated) -13.1% [at 0.135 µM, 100% = signal doubled over neutral wells]
C=CCN1C(=O)CSc2ccc(C(=O)OCC)cc21 -11.5% [at 3.8 µM, 100% = signal doubled over neutral wells]
CCCN(Cc1nnc(-c2ccccc2Cl)o1)C(=O)c1cc2ccccc2o1 -17% [at 11 µM, 100% = signal doubled over neutral wells]
Cc1cc(C)cc(N(C(=O)C(F)(F)F)C(C(=O)NC2CCCCC2)c2cccs2)c1 (configuration not stated) 37.1% [at 0.42 µM, 100% = signal doubled over neutral wells]
Cc1ccc(S(=O)(=O)N2CCN(C(=O)COC(=O)c3ccc(O)cc3)CC2)c(C)c1 -39.9%
N#CC1=C(N)Oc2n[nH]c(-c3ccc(F)cc3)c2C1c1cccnc1 (configuration not stated) 43%
O=C(O)Cc1ccc(NS(=O)(=O)c2ccc3c(c2)OCCO3)cc1 -23.1% [at 0.0016 µM, 100% = signal doubled over neutral wells]
COc1ccc(S(=O)(=O)N(C)CC(=O)Nc2ccc3c(c2)OCCO3)cc1OC 41.6% [at 0.0016 µM, 100% = signal doubled over neutral wells]
O=C(N=C1SC2CS(=O)(=O)CC2N1c1ccc(F)c(Cl)c1)C1CC1 (configuration not stated) -16.2% [at 0.046 µM, 100% = signal doubled over neutral wells]
Cc1ccc(NC(=O)c2cc(-c3ccccc3O)n[nH]2)cc1C 17.3%
Cc1cc2nc(-c3ccccc3O)[nH]c2cc1C -13.8% [at 0.42 µM, 100% = signal doubled over neutral wells]
O=C(c1cc(-c2ccc(F)cc2)nc2ccccc12)N1CCN(C2CCS(=O)(=O)C2)CC1 (configuration not stated) -24.6% [at 0.0016 µM, 100% = signal doubled over neutral wells]
CC(=O)c1cccc(N(CC(=O)NC2CCCCC2)C(=O)Cn2nnc(-c3ccccc3)n2)c1 -24.8% [at 0.0016 µM, 100% = signal doubled over neutral wells]
CCOc1nc(-c2ccccc2)c2cc(Br)ccc2n1 13.2%
COc1ccc(C(=O)Nc2nnc(-c3ccco3)s2)cc1 -13.7% [at 0.135 µM, 100% = signal doubled over neutral wells]
NC(=O)C1CCN(C(=O)CCNS(=O)(=O)c2ccccc2F)CC1 14.1% [at 1.2 µM, 100% = signal doubled over neutral wells]
CCn1cc(C(=O)O)c(=O)c2cc(F)c(N3CCN(C(=S)NC(=O)c4cccc(C)c4)CC3)cc21 -20.5%
CCOc1ccc(CCNC(=O)COC(=O)c2cccc(N(C)C)c2)cc1OCC -44%
CC(C)CC(=O)Nc1cccc(-c2nc3ncccc3o2)c1 -18.2% [at 0.0016 µM, 100% = signal doubled over neutral wells]
COc1ccc(S(=O)(=O)N2CCCCC2)cc1NC(=O)C1CCCC1 -27.7% [at 0.135 µM, 100% = signal doubled over neutral wells]
CN1CCN(c2ccc(NC(=O)c3ccc(Oc4ccccc4)cc3)cc2)CC1 -14.3% [at 0.015 µM, 100% = signal doubled over neutral wells]
O=C(NCc1ccccc1)c1cccnc1Sc1ccccc1 14.4% [at 3.8 µM, 100% = signal doubled over neutral wells]
CCOCCCn1c(SCc2ccccc2)nnc1-c1ccncc1 27.1% [at 1.2 µM, 100% = signal doubled over neutral wells]
CNc1nc(-c2ccccc2)cc(-c2ccccc2)n1 -32.2%
CC(C)Cc1nc2n[nH]c(N)c2c2c1COC(C)(C)C2 33.4%
CCCCOc1ccc(SCCCN2CCOCC2)cc1 -17.1% [at 11 µM, 100% = signal doubled over neutral wells]
CC(=O)Oc1ccccc1C(=O)OCCN=C1NS(=O)(=O)c2ccccc21 -19.1% [at 0.046 µM, 100% = signal doubled over neutral wells]
CCOC(=O)c1cc(-c2ccc(Cl)s2)nc2c1c(C)nn2C 61.3%
N#Cc1cccnc1Nc1cccc(Cl)c1 31.6%
CCNC(=O)C1(C)CCCN1C(=O)c1cc(OC)c(OC)c(OC)c1 (configuration not stated) -19.1% [at 0.135 µM, 100% = signal doubled over neutral wells]
CC(=O)Nc1ccc(Nc2nc(-c3c(C)nc4ccccn34)cs2)cc1 -20% [at 11 µM, 100% = signal doubled over neutral wells]
O=C(Nc1cccc(Cl)c1)Nc1nc(-c2ccc(Cl)cc2)cs1 -37.7% [at 11 µM, 100% = signal doubled over neutral wells]
